{
  "source": "PubChem BioAssay",
  "key": {"[1]": {"assay": "viability loss in pontine glioma line – cell-based, SU-DIPG-XIII, MIPE5.0, CellTiter-Glo, qHTS, dose response (AID 1347064; cut-off not given, nearly all actives have AC50 up to about 23 µM;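 as to AC50: cells exposed to compound for 48 hours before the viability read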)", "details": "CellTiter-Glo ATP luminescence"}, "[2]": {"assay": "viability loss in pontine glioma line – cell-based, SU-DIPG-XXV, MIPE5.0, CellTiter-Glo, qHTS, dose response (AID 1347065);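 also: cells exposed to compound for 48 hours before ATP readout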", "details": "CellTiter-Glo ATP luminescence"}, "[3]": {"assay": "growth inhibition of DIPG cells – cell-based, MIPE5.0 library, qHTS (AID 1347068; cut-off not given, nearly all actives have IC50 up to about 30 µM;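 as to IC50: cells exposed to compound for 48 hours before viability readout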)", "details": "SU-DIPG-XXV viability"}, "[4]": {"assay": "JHH-DIPG-1 glioma cell viability, MIPE5.0 library, CellTiter-Glo luminescence, qHTS (AID 1347067);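 also: cells exposed to compound for 48 hours before readout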", "details": "JHH-DIPG-1 glioma viability, CellTiter-Glo ATP luminescence"}, "[5]": {"assay": "growth inhibition of DIPG cells – cell-based, MIPE4.0 library, CellTiter-Glo luminescence, qHTS (AID 1347066; cut-off not given, nearly all actives have AC50 up to about 30 µM;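 also: cells exposed to compound for 48 hours before readout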)", "details": "SU-DIPG-VI viability, CellTiter-Glo ATP luminescence"}, "[6]": {"assay": "viability loss with induced miR-34 in A549 – imaging, A549 dox-inducible miR-34, nuclei and caspase counts, primary screen (AID 1347080;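 active = compounds whose cell count with miR-34 switched on is under 0.7 times the count with it off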)", "details": "A549 miR-34 inducible, Hoechst nuclei count, 48 h"}, "[7]": {"assay": "MELAS cybrid and Rieske KO viability enhancers – cell-based, MELAS cybrids, Rieske KO mouse fibroblasts, CellTiter-Glo, primary screen (AID 1508586;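 active = mean z-score across replicates of 1.96 or higher in either the MELAS or the Rieske mutant cell line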;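 also: z relative to plate mean and SD of compound and empty wells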)", "details": "low glucose"}, "[8]": {"details": "stronger effect = lower value, cell number ratio, induced over uninduced"}, "[9]": {"details": "measured here: relative caspase fold change +Dox/-Dox"}, "[10]": {"details": "measured here: total cells with miR-34 induction, stronger effect = lower value"}, "[11]": {"details": "measured here: total cells without miR-34 induction"}, "[12]": {"details": "MELAS cybrid survival, CellTiter-Glo 48 h, stronger effect = higher value"}, "[13]": {"details": "Rieske KO mouse fibroblast survival, CellTiter-Glo 72 h"}},
  "note": "Inconclusive results are not listed. Active and inactive are the calls of the source. Unless noted, the limit is not given here; nearly all actives have AC50 up to about 26 µM.",
  "data": [
    {"smiles": "Cc1cc(O[C@@H](CCC(F)(F)F)c2ccc(C(=O)NCCC(=O)O)cc2)cc(C)c1-c1ccc(C(C)(C)C)cc1", "values": [
      {"measurement": "AC50", "setting": "[1]", "value": "11.8 µM (active)"},
      {"measurement": "AC50", "setting": "[2]", "value": "9.34 µM (active)"},
      {"measurement": "IC50", "setting": "[3]", "value": "8.33 µM (active)"}
    ]},
    {"smiles": "Cn1cc(-c2cnc3ccc4ccc(CS(=O)(=O)NCc5ccccn5)cc4c(=O)c3c2)cn1", "values": [
      {"measurement": "outcome", "setting": "[1]", "value": "inactive"},
      {"measurement": "outcome", "setting": "[2]", "value": "inactive"},
      {"measurement": "outcome", "setting": "[3]", "value": "inactive"}
    ]},
    {"smiles": "Oc1ccc(C2CCN(c3ccnc4ccccc34)CC2)cc1O", "values": [
      {"measurement": "AC50", "setting": "[1]", "value": "16.6 µM (active)"},
      {"measurement": "AC50", "setting": "[4]", "value": "20.9 µM (active)"}
    ]},
    {"smiles": "Cc1ccc(NS(=O)(=O)c2ccc3c(c2)C2C=CCC2C(c2ccc(C(=O)O)cc2)N3)cc1C", "note": "(centres undefined)", "values": [
      {"measurement": "outcome", "setting": "[1]", "value": "inactive"},
      {"measurement": "outcome", "setting": "[4]", "value": "inactive"},
      {"measurement": "outcome", "setting": "[3]", "value": "inactive"}
    ]},
    {"smiles": "Nc1ncnc2c1nc(Cl)n2[C@@H]1O[C@H](CO)[C@@H](O)[C@H]1O", "values": [
      {"measurement": "AC50", "setting": "[1]", "value": "16.6 µM (active)"},
      {"measurement": "AC50", "setting": "[5]", "value": "23.5 µM (active)"},
      {"measurement": "outcome", "setting": "[3]", "value": "inactive"}
    ]},
    {"smiles": "Cc1c(-c2ccc(-c3ccccc3F)cc2)nc2ccc(F)cc2c1C(=O)O", "values": [
      {"measurement": "outcome", "setting": "[1]", "value": "inactive"},
      {"measurement": "outcome", "setting": "[4]", "value": "inactive"}
    ]},
    {"smiles": "c1cn2cc(-c3ccc4cn[nH]c4c3)nc(Nc3ccc(N4CCOCC4)cc3)c2n1", "values": [
      {"measurement": "AC50", "setting": "[1]", "value": "11.8 µM (active)"},
      {"measurement": "AC50", "setting": "[2]", "value": "6.61 µM (active)"},
      {"measurement": "AC50", "setting": "[4]", "value": "14.8 µM (active)"},
      {"measurement": "outcome", "setting": "[3]", "value": "inactive"},
      {"measurement": "fold change", "setting": "[6]; [8]", "value": "0.776 (inactive)"},
      {"measurement": "fold change", "setting": "[6]; [9]", "value": 0.455},
      {"measurement": "cell count", "setting": "[6]; [10]", "value": 4570},
      {"measurement": "cell count", "setting": "[6]; [11]", "value": 5880},
      {"measurement": "z-score", "setting": "[7]; [12]", "value": "1.34 (inactive)"},
      {"measurement": "z-score", "setting": "[7]; [13]", "value": 0.233}
    ]},
    {"smiles": "Cc1c(Cl)cccc1S(=O)(=O)Nc1nc(CCN2CCOCC2=O)cs1", "values": [
      {"measurement": "outcome", "setting": "[1]", "value": "inactive"},
      {"measurement": "outcome", "setting": "[2]", "value": "inactive"},
      {"measurement": "outcome", "setting": "[3]", "value": "inactive"}
    ]},
    {"smiles": "CN(C)C(=O)c1cc2cnc(Nc3ccc(N4CCNCC4)cn3)nc2n1C1CCCC1", "values": [
      {"measurement": "outcome", "setting": "[1]", "value": "inactive"},
      {"measurement": "outcome", "setting": "[2]", "value": "inactive"},
      {"measurement": "outcome", "setting": "[4]", "value": "inactive"},
      {"measurement": "outcome", "setting": "[3]", "value": "inactive"},
      {"measurement": "fold change", "setting": "[6]; [8]", "value": "1 (inactive)"},
      {"measurement": "fold change", "setting": "[6]; [9]", "value": 0.436},
      {"measurement": "cell count", "setting": "[6]; [10]", "value": 5240},
      {"measurement": "cell count", "setting": "[6]; [11]", "value": 5220},
      {"measurement": "z-score", "setting": "[7]; [12]", "value": "-0.462 (inactive)"},
      {"measurement": "z-score", "setting": "[7]; [13]", "value": -0.582}
    ]}
  ]
}
